Data as given in ChEMBL document CHEMBL4513149, “CO-ADD screening of MMV (CH) - MMV compounds” (2021).
Potency and affinity values are given separately.

Tested on: Candida albicans
Conditions: 20 µM

Q: With `CN1CCN(S(=O)(=O)c2ccc(-c3ccc4c(Nc5ccc6nn[nH]c6c5)ccnc4c3)cc2)CC1` as the molecule, how does the Inhibition read?
A: Its Inhibition is 4.6%.

Q: How did the Inhibition turn out when `CCN(CC)CCCCCCNc1cc(OC)cc2c(C)ccnc12.Cc1ccc(S(=O)(=O)O)cc1` was run?
A: Its Inhibition is 2.19%.

Q: With `CN(C(=O)c1cc2c(-c3cncnc3)cccc2[nH]1)c1ccccc1` as the molecule, how does the Inhibition read?
A: Its Inhibition is 6.97%.

Q: How did the Inhibition turn out when `OCCc1ccc(Nc2nccc(-c3nnc4ccccn34)n2)cc1` was run?
A: Its Inhibition is 3.06%.

Q: `CN1CCN(c2cc(-c3ccc(F)cc3)nc(-c3ccncc3)n2)CC1` was tested. Which Inhibition did it give?
A: The Inhibition was 3.25%.

Q: How did the Inhibition turn out when `CCc1ccc([C@@H]2C[C@H](C(F)(F)F)n3ncc(C(=O)NCc4ccc(OC)cc4)c3N2)cc1` was run?
A: The Inhibition was 5.42%.

Q: `COc1ccc(C2(C(=O)Nc3ccc(Br)cc3)CCCC2)cc1` was tested. Which Inhibition did it give?
A: Its Inhibition is 4.64%.

Q: How did the Inhibition turn out when `O=C(c1ccc(F)cc1)N(CCNc1ccccc1)c1ccccc1` was run?
A: Its Inhibition is 5.49%.

Q: With `O=C(Nc1c(O)cccc1-c1nc2c(C(=O)O)cccc2o1)c1cc(-c2ccccc2)on1` as the molecule, how does the Inhibition read?
A: The Inhibition was 3.49%.

Q: With `COc1cccc(OC)c1C(=O)Nc1ccc(Cl)c(-c2nc3ccccc3s2)c1` as the molecule, how does the Inhibition read?
A: The Inhibition was 4.58%.

Q: For `c1ccc(-c2[nH]c3ccccc3c2C(c2ccccn2)N2CCCC2)cc1` (stereo unspecified), which Inhibition is on record?
A: Its Inhibition is 1.35%.

Q: Which Inhibition does the source give for `CCN(CC)C(=O)N1CCN(C)CC1` [DIETHYLCARBAMAZINE] here?
A: Its Inhibition is 2.79%.

Q: With `COc1ccc(-c2nn(C(C)C)c3ncnc(N)c23)cc1OC` as the molecule, how does the Inhibition read?
A: Its Inhibition is 2.58%.

Q: How did the Inhibition turn out when `CC(C)C(NC(=O)Cc1cccc2ccccc12)C(=O)Nc1cccc(C#N)c1` (stereo unspecified) was run?
A: The Inhibition was 6.6%.

Q: Which Inhibition does the source give for `CC(=O)N1CCc2cc3nc(C)cc(C)c3cc21` here?
A: The Inhibition was 4.19%.

Q: With `COc1cccc(CC(=O)N2CCC(n3c(C)nc4ccc(F)cc43)CC2)c1` as the molecule, how does the Inhibition read?
A: Its Inhibition is 3.01%.

Q: For `Cc1nc(-c2cccc(NCc3ccccc3)c2)[nH]c1C`, which Inhibition is on record?
A: The Inhibition was 2.98%.

Q: How did the Inhibition turn out when `O=C(Nc1cccc(Cl)c1)c1cnc(N2CCN(c3ccncc3)CC2)c(Cl)c1` was run?
A: The Inhibition was 2.09%.

Q: Which Inhibition does the source give for `CCCCOC(=O)Nc1cc2nc(C3CCCCC3)[nH]c2cc1N1CCCC1` here?
A: The Inhibition was 3.13%.

Q: For `O=C(Nc1cnc2ccccc2c1)c1cccc(-n2cnnn2)c1`, which Inhibition is on record?
A: The Inhibition was 4.47%.

Q: Which Inhibition does the source give for `FC(F)(F)c1cccc(-c2nc3c(NCc4ccncc4)nccc3[nH]2)c1` here?
A: Its Inhibition is 3.63%.

Q: Which Inhibition does the source give for `CC[C@H](CO)NCCN[C@H](CC)CO.Cl.Cl` here?
A: The Inhibition was 3.25%.

Q: With `COc1ccccc1CNC(=O)c1cc(C2CC2)nc2c1cnn2C(C)C` as the molecule, how does the Inhibition read?
A: Its Inhibition is 6.8%.

Q: Which Inhibition does the source give for `COc1ccc(-c2cnc3ccc(NCc4ccc(S(N)(=O)=O)cc4)nn23)cn1` here?
A: The Inhibition was 4.45%.

Q: With `O=[N+]([O-])c1cn2c(n1)OC[C@@H](OCc1ccc(OC(F)(F)F)cc1)C2` [PRETOMANID] as the molecule, how does the Inhibition read?
A: Its Inhibition is 4.06%.

Q: `CNC(=O)CNc1nc(-c2ccccn2)nc2scc(-c3ccccc3)c12` was tested. Which Inhibition did it give?
A: Its Inhibition is 0.88%.

Q: How did the Inhibition turn out when `O=C(C(Cc1c[nH]c2ccccc12)NS(=O)(=O)c1ccc(Cl)cc1)N1CCCCC1` (stereo unspecified) was run?
A: The Inhibition was 2.45%.

Q: With `N=C(N)c1ccc(-c2cc(-c3ccccc3)on2)cc1` as the molecule, how does the Inhibition read?
A: Its Inhibition is 3.34%.

Q: `CC(C)(C)n1nc(Cc2cccc3ccccc23)c2c(N)ncnc21` was tested. Which Inhibition did it give?
A: The Inhibition was 3.16%.

Q: Which Inhibition does the source give for `CN1CCN(c2nccc3nc(-c4ccc(F)c(F)c4)[nH]c23)CC1` here?
A: Its Inhibition is 1.66%.

Q: Which Inhibition does the source give for `Cc1cc(C)n2nc(C(=O)Nc3cc(C(F)(F)F)ccc3N3CCOCC3)nc2n1` here?
A: Its Inhibition is 5.28%.

Q: With `COc1ccc(N(CCc2cccc(C)n2)C(=O)C2CCCCC2)cc1` as the molecule, how does the Inhibition read?
A: The Inhibition was -0.29%.

Q: With `Cl.NCC(c1cccs1)S(=O)(=O)c1ccccc1` (stereo unspecified) as the molecule, how does the Inhibition read?
A: Its Inhibition is 3.86%.

Q: Which Inhibition does the source give for `COC(=O)c1c(NC(=O)c2cc3ccccc3oc2=O)sc2c1CCN(Cc1ccccc1)C2` here?
A: Its Inhibition is 2.23%.

Q: For `CN(C)CCNC(=O)N1CCCN(c2ncnc3cc(-c4ccccc4)sc23)CC1`, which Inhibition is on record?
A: The Inhibition was 2.85%.

Q: Which Inhibition does the source give for `CCOc1ccc2cc(-c3nn(C(C)(C)C)c(N)c3C(N)=O)cnc2c1.Cl` here?
A: Its Inhibition is 2.56%.
